Assay outcomes deposited in PubChem by National Center for Advancing Translational Sciences (NCATS).
D1 antagonist = antagonists of human D1 dopamine receptor. P21728. HEK293 TREx D1 cells, calcium flux, dopamine EC80; active compounds read low. activity change, negative = inhibition, % at 10 µM. 360,000 compounds, 3.2% hits. AID 504652; in the data active means activity change below about -30%
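Allosteric or orthosteric antagonism assessed as attenuation of the calcium response to EC80 dopamine, added 180 s after compound, in induced HEK293 Trex D1 cells loaded with no-wash calcium dye.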
D1 agonist = human D1 receptor agonism; P21728; HEK293 T-REx D1 cells, calcium flux, agonist mode; activation, % at 2 µM; 360,000 compounds, 1% hits; AID 504660; in the data active means activation above about 30%
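Agonism was scored from calcium flux recorded over 180 s (1 read/s) after pintool compound addition, following a 10-cycle baseline. Cells were inducible force-coupled HEK293 TREx D1, plated overnight at 30 C and loaded with no-wash calcium dye.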
D1 PAM = human D1 dopamine receptor positive modulation; 360,000 compounds, 0.036% hits; P21728; HEK293 TREx D1 cells, calcium flux, dopamine EC20 potentiation; potentiation, % at 10 µM; in the data active means potentiation above about 30%
D3 ag = activates the human D3 dopamine receptor | P35462 | D3R DiscoveRx beta-arrestin cells, luminescence, 90 min | max activation, % | 410,000 compounds, 0.58% hits | AID 652048; in the data active means max activation above about 30%
Target sequence (P35462 whole entry, looked up): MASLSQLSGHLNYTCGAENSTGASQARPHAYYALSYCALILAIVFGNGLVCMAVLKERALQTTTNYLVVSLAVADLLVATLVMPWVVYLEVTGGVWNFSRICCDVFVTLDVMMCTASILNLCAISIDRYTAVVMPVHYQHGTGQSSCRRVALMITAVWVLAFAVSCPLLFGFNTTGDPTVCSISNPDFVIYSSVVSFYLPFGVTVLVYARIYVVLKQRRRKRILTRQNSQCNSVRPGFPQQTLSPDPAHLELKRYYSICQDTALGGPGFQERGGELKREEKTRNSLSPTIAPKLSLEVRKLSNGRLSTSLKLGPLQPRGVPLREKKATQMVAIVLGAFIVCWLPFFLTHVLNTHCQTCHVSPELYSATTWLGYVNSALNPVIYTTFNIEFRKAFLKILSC
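Agonist mode: compounds and dopamine controls were applied to plated cells for 90 min at 37 degrees C after an overnight attachment at 1500 cells/well. Luminescent read-out followed 30 - 60 minutes at room temperature with DiscoveRx detection reagent.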
D3 antag = antagonists of human D3 dopamine receptor | AID 652054 | 360,000 compounds, 2.5% hits | max response, negative = inhibition, % | P35462 | D3R cells, DiscoveRx beta-arrestin luminescence, antagonist mode; active compounds read low; in the data active means max response below about -50%
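Cells expressing the human receptor were seeded at 1500 cells/well, incubated overnight at 37 degrees C in 5% CO2, then exposed to library compounds with dopamine controls for 90 minutes at 37 degrees C before luminescent detection.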
Numbers stand for hits; i = inactive; ? = inconclusive; nt = not tested or not shown. Sampled rows, rich in hits. Any-hit rate of the full collection: about 6%.

SMILES	D1 antagonist	D1 agonist	D1 PAM	D3 ag	D3 antag
Cc1ccc(CNC(=O)CCCn2nc(C)c3c(C)n(-c4ccccc4)nc3c2=O)cc1	i	i	i	i	i
Cc1ccc(Oc2nc3c(c(=O)n(Cc4ccccc4Cl)c(=O)n3C)n2C)cc1C	i	i	i	i	nt
COc1ccc(C(=O)CSc2nnc(-c3cc(C)on3)o2)cc1	i	i	i	i	i
Cc1ccccc1-c1csc(C(C)(O)c2ccc(F)c(F)c2)n1 (configuration not stated)	nt	nt	nt	i	i
C[C@@H]1CN(CCCn2c3ccccc3c3ccccc32)C[C@H](C)N1	i	39.6	i	i	nt
Cc1oc(-c2cccc(Cl)c2)nc1CN1CCC(C(=O)NCCCN2CCN(c3cccc(Cl)c3)CC2)CC1	-39.2	66.5	i	i	nt
Cc1ccc(NC(=O)c2cc(S(=O)(=O)N3CCc4ccccc43)cn2C)cc1C	-45	i	i	i	i
COc1ccc(C2C(C(C)=O)=C(C)N=c3s/c(=C\c4ccco4)c(=O)n32)c(OC)c1 (configuration not stated)	i	i	i	i	?
Cc1nc(C(F)(F)F)c(C(=O)N/N=C(\N)c2ccccn2)s1	i	i	i	i	-52
Cc1ccccc1N1C(=O)CC(Nc2ccc3c(c2)OCO3)C1=O (configuration not stated)	i	i	i	i	i
CCOc1ccc2[nH]c(SCC(=O)OC)c([N+](=O)[O-])c2c1	i	i	i	i	-53.4
CCN(CC)CCN(C)Cc1ccc(Br)cc1	i	i	i	i	-55
COc1cc(OC)cc(-c2sc3ccc(OC)cc3c2C#CCO)c1	nt	nt	nt	40	i
O=C(CCSc1ccc(F)cc1)NNC(=O)c1ccccc1Cl	i	i	nt	i	i
CCc1ccc(NC(=O)Cn2nnc(-c3ccccc3N)n2)cc1	i	i	i	80	nt
Cc1ccc(C(=O)CSC2=C(C#N)C(c3ccco3)CC(=O)N2)c(C)c1 (configuration not stated)	-58.3	63.2	i	i	i
Cc1cc(C(=O)N2CCCC(C(=O)c3cccc4ccccc34)C2)nc(C)n1 (configuration not stated)	-61	i	i	i	i
COC(=O)c1cc2sccc2n1CC(=O)Nc1ccc(C)cc1C	i	i	i	i	nt
CCc1ccc(C2c3c(-c4cc(C)ccc4O)n[nH]c3C(=O)N2Cc2cccnc2)cc1 (configuration not stated)	i	i	i	i	nt
COc1ccc(CCC(=O)NNC(=O)Cn2nc(C)cc2C)cc1	-58	i	i	i	i
Nn1c(SCC(=O)Nc2ccc3c(c2)OCCO3)nnc1-c1cccnc1	-37	i	i	i	i
COCCNC(=O)C1(C)CCCN(Cc2csc3ccccc23)C1 (configuration not stated)	nt	nt	nt	i	?
CC1CCCCC1NC(=O)c1nn(C)c(=O)c2ccccc12 (configuration not stated)	-32	i	i	i	i
Cc1cccc(/C=C(\C#N)c2nc3ccccc3c(=O)[nH]2)c1	i	i	i	34	nt
Cc1c(C(=O)NCc2cccs2)sc(=O)n1Cc1ccc(S(C)(=O)=O)cc1	nt	nt	nt	i	i
SMILES	D1 antagonist	D1 agonist	D1 PAM	D3 ag	D3 antag
OCCNCc1c(OCc2ccc(Cl)cc2)ccc2ccccc12	-38	160	i	i	?
CCOC(=O)c1[nH]c2c(c1Cc1ccccc1)C(=O)CC(c1ccccc1)C2 (configuration not stated)	i	i	i	i	nt
O=S1(=O)c2ccccc2OC(COCc2ccccc2)CN1Cc1ccccc1 (configuration not stated)	nt	nt	nt	i	i
CC(=O)N1CCC(C(=O)Nc2cc(S(=O)(=O)N3CCCCC3)ccc2C)CC1	nt	nt	nt	i	i
CCOC(=O)c1ccc(NC(=O)C2=C(C)Nc3nc(SCc4ccc(Cl)cc4)nn3C2c2ccc(C)cc2)cc1 (configuration not stated)	i	i	i	i	nt
Cc1cccnc1C(NC(=O)C1CCN(CCCc2ccccc2)CC1)c1ccc(F)cc1 (configuration not stated)	nt	nt	nt	i	-70
c1cncc(CNc2ncnc3ccc(-c4ccco4)cc23)c1	-77	i	i	nt	nt
CCCc1cc(=O)[nH]c(Nc2ccc(OCC)cc2)n1	-84	i	i	i	nt
OCCCCNCc1ccc(OCc2ccc(Cl)cc2Cl)cc1	i	61	i	i	i
